# Marburg entry inh: qHTS for inhibitors of binding or entry into cells for Marburg Virus; Marburg virus pseudotyped entry inhibition, cell reporter; Potency, µM (top dose mostly 37.8 µM), for the others: at the highest dose activity change, negative = inhibition, most hits filed as inhibitors; hit rate 1.8% among 300,000; AID 540276, 2011; calls by dose curve; tested in HEK293 cells; further: potency means the concentration at half of the fitted maximal effect; on the % scale 0 is the no-effect control and ±100 the full control effect
# CHX counter: Cycloheximide Counterscreen for Small Molecule Inhibitors of Shiga Toxin. cell reporter, cycloheximide protein synthesis inhibition counterscreen. max response, %. hit rate 12% among 300,000. AID 2314, 2010; in the data active means max response mostly above about 13%, no sharp cut-off; inactive means mostly below about 14%; further: read at 38.3 µM for the half of the compounds with a filed dose; 0% is about no effect
# Pf growth 96h: Primary qHTS for delayed death inhibitors of the malarial parasite plastid, 96 hour incubation; P. falciparum luciferase reporter growth, 96 h; Potency, µM (series often up to 28.7 µM), for inactives: at the highest dose activity change, negative = inhibition, actives largely listed as inhibitors; hit rate 6.9% among 320,000; AID 504834, 2011; further: potency means the concentration at half of the fitted maximal effect; on the % scale 0 is the no-effect control and ±100 the full control effect
#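 Infected RBCs, 2% Hct / 0.05% parasitemia final; luciferase-reporter P. falciparum; cpd 96 h, 37 C, 5% CO2; luciferase detection reagent; luminescence.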
# Shiga toxin inh: A qHTS for Small Molecule Inhibitors of Shiga Toxin. AID 2315, 2010. inhibition, % at 38.7 µM. Vero cells, Shiga toxin protein synthesis inhibition reporter. hit rate 9.2% among 290,000; in the data active means inhibition mostly above about 28%, no sharp cut-off; inactive means mostly below about 43%; further: 0% is about no effect
# Pf growth 48h: Primary qHTS for delayed death inhibitors of the malarial parasite plastid, 48 hour incubation; P. falciparum luciferase growth in erythrocytes, 48 h; AID 504832, 2011; hit rate 5.9% among 310,000; Potency, µM (doses to about 28.7 µM), without a hit: at the highest dose activity change, negative = inhibition, usual class: inhibitors; further: potency means the concentration at half of the fitted maximal effect; on the % scale 0 is the no-effect control and ±100 the full control effect
#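 A one-generation exposure of luciferase-tagged malaria parasites in RPMI 1640/Albumax erythrocyte culture, 37 C and 5% CO2. Inhibition is inferred from decreased luminescence after adding detection reagent.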
# LASV entry inh: qHTS for Inhibitors of binding or entry into cells for Lassa Virus. Potency, µM (titrated, usually from 37.9 µM), for inactives: top-dose activity change, negative = inhibition, usual class: inhibitors. AID 540256, 2011. Lassa virus pseudotype entry inhibition, cell reporter. hit rate 1.2% among 300,000; calls by dose curve; tested in HEK293 cells; further: potency means the concentration at half of the fitted maximal effect; on the % scale 0 is the no-effect control and ±100 the full control effect; nearly all actives have a fitted effect of over 50% in size
# The depositor's hits bear a star; i = inactive; ? = inconclusive; . = not tested or not shown; [ ] = remark or other dose. Shown are actives, neighbours in structure and some others; about 19% of the full set was active somewhere. Unless noted, the call rests on the fitted dose curve; in most records, active means well fitted inhibition curve with a large enough effect; inconclusive means small, poorly fitted or top-dose-only effect, or another doubt; inactive means no such curve, though single readings can be large or run the other way.
SMILES,Marburg entry inh,CHX counter,Pf growth 96h,Shiga toxin inh,Pf growth 48h,LASV entry inh
CCOc1ccc(Cn2nnc(C(=O)Nc3ccc(Cl)cc3)c2N)cc1,15%[46.1 µM],.,.,.,.,12%[46.1 µM]
O=C(Nc1ccc(N2CCOCC2)cc1N1CCOCC1)c1ccc(Br)cc1,.,0,35%,-4,?,.
Cc1ccccc1CN1CCNCC1,7%[46.1 µM],2,7%,-1,14%,9%[46.1 µM]
O=C(Nc1ccc(Cl)cn1)Nc1ccccc1Cl,?,6,2%,9,22%,?
CC1C(=O)N2CCCc3cc(NC(=O)C(=O)NCCc4ccc(F)cc4)cc1c32 (stereo not given),6%[46.1 µM],.,?,.,?,-20%
Cc1ccc(C(=O)CCNc2ccccc2)o1,-1%,27*,.,76*,-3%,6%
CCCNC(=O)c1ccc(OC)cc1OC,0%,-3,23%,3,36%,7%
CCOc1ccc(Cn2nnc(C(=O)NCCc3ccccc3)c2N)cc1,.,-2,?,-1,.,.
O=[N+]([O-])c1cccc(/C=N/N2CCN(Cc3ccc(Cl)cc3)CC2)c1,?,-3,12%,20,-12%,23%[46.1 µM]
O=C1NC(=O)C(c2ccccc2)(c2ccc(Cl)cc2Cl)N1 (stereo not given),-2%[46.1 µM],.,.,.,.,19%[46.1 µM]
O=C(CN1N=C(c2ccc(Cl)cc2)CCC1=O)NCCc1ccccc1,.,.,.,.,.,17%[46.1 µM]
CCOc1cc(NC(=O)c2ccccn2)c(OCC)cc1NC(=O)c1ccc(Cl)cc1,.,-3,7%,-9,16%,.
Cc1c(C)n2c(SCC(=O)N3CC(C)OC(C)C3)nnc2[nH]c1=O (stereo not given),26%[46.1 µM],.,5.2µM*,.,?,1%
Cc1ccc(-n2nc3c(c2NC(=O)C(C)C)CS(=O)(=O)C3)c(C)c1,-12%[46.1 µM],8,?,-7,0.015µM*,8%[46.1 µM]
COc1ccc(CCN2C(=O)C(Oc3ccccc3C)C2c2ccc3c(c2)OCO3)cc1 (stereo not given),?,3,0.93µM*,-8,?,?
CN(C)S(=O)(=O)c1cc(NC(=O)COC(=O)CCc2ccccc2)ccc1Cl,-15%[46.1 µM],-2,-22%,11,1%,-1%[46.1 µM]
Cc1c(C)n2c(SCC(=O)N3CCOCC3)nnc2[nH]c1=O,6%,.,?,.,?,-2%
Clc1cccc(/C(Cc2nc3ccccc3[nH]2)=N\Nc2ccccc2)c1,?,54*,?,55*,-84%,8%
CCOc1ccc(C2/C(=C(/O)c3ccc(S(=O)(=O)N4CCCCC4)cc3)C(=O)C(=O)N2CCCOC)cc1OC (stereo not given),-2%,-2,3.7µM*,-11,?,9%
CCCOC(=O)C1=C(C)NC2=C(C(=O)CCC2)C1c1cccc(OC)c1OC (stereo not given),24%,4,8.3µM*,-8,14%,-10%
CCNC(=O)CC1C(=O)N(c2ccc(F)cc2)C(=S)N1CCc1ccncc1 (stereo not given),?,13,?,-11,13µM*,-3%[46.1 µM]
CCC(=O)NC(C)C(c1cccs1)N1CCN(Cc2ccccc2)CC1 (stereo not given),.,-2,-7%,3,11%,.
CCc1cccc(OCC2Cn3c(nc4c3c(=O)[nH]c(=O)n4C)O2)c1 (stereo not given),.,-2,12µM*,-4,5%,.
Cc1ccnc(NC(=O)C2CC(=O)N(c3ccc4c(c3)OCCO4)C2)c1 (stereo not given),.,34*,322%,92*,296%,.
NC1=NC2(CCCCC2)N=C(Nc2ccc(Br)cc2)N1,16%,-5,?,-9,1µM*,13%
SMILES,Marburg entry inh,CHX counter,Pf growth 96h,Shiga toxin inh,Pf growth 48h,LASV entry inh
COc1ccc(Cl)cc1NC(=O)C(C)N(C)Cc1ccc(C(F)(F)F)cc1 (stereo not given),?,5,2.1µM*,-10,7.4µM*,-10%
c1ccc(-c2onc(-c3ccco3)c2-c2ccc3c(c2)OCO3)cc1,.,6,13µM*,25,?,.
COc1ccc(C(=O)c2oc3ccc(OC)cc3c2N)cc1,19%,29*,?,70*,145%,-20%
O=C(N/N=C/c1nn(-c2ccccc2)cc1-c1ccccc1)c1ccncc1,-4%,22,-101%,29,?,?
NC(=O)c1ccc(OCc2ccccc2)nc1,?,.,.,.,.,20%
COC(=O)c1nccnc1C(=O)Nc1ccccc1N1CCOCC1,24%[46.1 µM],9,42%,-13,71%,7%[46.1 µM]
CCn1c(COc2ccccc2C)nnc1SCC(=O)N1CCN(c2ccccc2)CC1,?,10,?,-7,10µM*,-29%
CC(=O)c1c(C)[nH]c(C(=O)COc2ccc3ccc(=O)oc3c2)c1C,?,.,?,.,10µM*,2%[46.1 µM]
COc1ccc(-n2nc3ccc(NS(C)(=O)=O)cc3n2)cc1Cl,?,9.6*,26%,35*,55%,-16%
COc1ccc(-c2nn(C)c(=O)c3ccccc23)cc1NC(=O)COc1ccc(C)cc1,?,2,26%,-19,?,5.8µM*
Nc1ccc(S(=O)(=O)NNC(=O)C(=O)NNc2ccccn2)cc1,0%,-1,6%,-7,-16%,0%
COCCc1nc2ccc(C(=O)N(C)Cc3cccc(-n4nc(C)cc4C)c3)cc2o1,1%,7,?,-7,0%,14%
Cc1cccc(C(=O)OCN2C(=O)c3ccccc3C2=O)c1[N+](=O)[O-],.,1,30%,-35,26%,.
O=C(OCCc1cc2ccccc2c(=O)o1)c1cccc(Br)c1,.,.,21%,.,?,.
O=C(OCc1cc(=O)n2ccsc2n1)c1ccccc1O,?,.,.,.,.,7%
CC(=O)COc1nc2c(c(-c3ccco3)c1C#N)CCc1ccccc1-2,-20%[46.1 µM],19,12µM*,25,12µM*,?
CCOc1ccc(C(c2c(C)[nH][nH]c2=O)c2c(C)[nH][nH]c2=O)cc1OC,1%,-6,?,-18,?,2%
Cc1ccccc1-n1nnnc1SC(C)C(=O)Nc1ccc(N2CCN(C)CC2)cc1 (stereo not given),?,-1,?,-2,?,?

# From PubChem
